CYP2C19 activ – increases human CYP2C19 enzyme activity; P33261; recombinant CYP2C19, luciferin-H EGE luminescence; stronger effect = higher value; 0 = fully inhibited enzyme, 1 = untreated enzyme; activation factor at 5 µM; 96,000 tested, under 10 active; AID 1025;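 active means activation factor of at least 2 at 5 µM in the primary screen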
CYP2C9 act – increases human cytochrome P450 2C9 activity; recombinant CYP2C9, luciferin-H conversion, luminescence; stronger effect = higher value; factor 1 = untreated enzyme, 0 = blocked; activation factor at 5 µM; hit rate 1.4% among 96,000; P11712; AID 1024;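 active means activation factor of 2 or more for CYP2C9 at a 5 µM dose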
Target sequence (P11712 whole entry, looked up): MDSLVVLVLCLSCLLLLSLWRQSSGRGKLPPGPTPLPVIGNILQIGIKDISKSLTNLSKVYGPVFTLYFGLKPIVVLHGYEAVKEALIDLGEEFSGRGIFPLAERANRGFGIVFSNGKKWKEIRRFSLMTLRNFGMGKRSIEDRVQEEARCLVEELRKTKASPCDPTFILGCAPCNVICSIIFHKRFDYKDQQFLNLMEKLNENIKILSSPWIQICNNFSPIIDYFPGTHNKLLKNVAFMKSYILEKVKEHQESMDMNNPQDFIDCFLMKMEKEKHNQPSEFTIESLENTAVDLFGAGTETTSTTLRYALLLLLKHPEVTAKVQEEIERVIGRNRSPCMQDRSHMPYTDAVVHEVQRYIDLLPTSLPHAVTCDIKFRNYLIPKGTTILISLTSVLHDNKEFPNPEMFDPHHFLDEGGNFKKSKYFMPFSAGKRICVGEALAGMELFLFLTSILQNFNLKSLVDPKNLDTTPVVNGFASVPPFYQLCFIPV
CYP2C9 inhib – blocks human cytochrome P450 2C9. P11712. CYP2C9 Supersomes, luciferin-H conversion, luminescence. inhibition, % at 5 µM. hit rate 20% among 96,000. AID 777;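 active means blocking of liver enzyme CYP2C9 beyond about 50% at 5 µM, limit read from the data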
Mac1 fbg enh – enhancers of human CD11b/CD18 binding to fibrinogen | K562 CD11b/CD18 adhesion to fibrinogen, ATPlite luminescence | AID 1499 | hit rate 0.07% among 93,000 | activation, % at 10 µM;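 active means 10 µM primary screen giving 50% or more activity, confirmed by 40% or more on retest at that dose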
Mac1 fbg inh – CD11b/CD18-fibrinogen binding inhibition. P05107+P11215. K562 CD11b/CD18 adhesion to fibrinogen, ATPlite luminescence; Mn2+ added to activate the integrin. inhibition, % at 10 µM. hit rate 0.54% among 93,000. AID 1497;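 active means primary inhibition of 50% or more at 10 µM, then 40% or more on retest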
CYP2C19 inhib – blocks human cytochrome P450 2C19; P33261; CYP2C19 Supersomes, luciferin-H EGE luminescence, 30 min; inhibition, % at 5 µM; hit rate 21% among 96,000; AID 778;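 active means CYP2C19 inhibition above a set limit at 5 µM in the primary screen, cut at about 50% in these data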
Numbers stand for hits; i = inactive; nt = no result given. Shown are actives, neighbours in structure and some others; about 28% of the full set was active somewhere.

SMILES	CYP2C19 activ	CYP2C9 act	CYP2C9 inhib	Mac1 fbg enh	Mac1 fbg inh	CYP2C19 inhib
Nc1cccc(-c2nc3cc(S(=O)(=O)c4ccc5oc(-c6cccc(N)c6)nc5c4)ccc3o2)c1	i	i	i	nt	nt	i
Cc1ccc(C)c(NC(=O)c2nc(-c3ccccc3)n(-c3ccccc3)n2)c1	i	i	71.2	i	i	79.0
Cc1nc2sc(C(c3ccccc3)N3CCC(O)CC3)c(O)n2n1 (centres undefined)	i	i	i	i	i	i
O=C(Cn1ncc2c1-c1ccccc1OC2)Nc1cccc(Cl)c1	i	i	i	i	i	56
CS(=O)(=O)N(CC(=O)NCCSCc1cccc(Cl)c1)c1ccc2c(c1)OCO2	i	i	82	i	i	88
Cc1ccc(C(=O)N[C@H](C(=O)Nc2cc(Cl)cc(Cl)c2)C(C)C)cc1	nt	nt	nt	i	i	nt
O=C1c2[nH]nc(-c3ccccc3O)c2C(c2ccc(F)cc2)N1CC1CCCO1 (centres undefined)	i	i	i	i	i	i
COc1ccccc1NC(=O)C(C)NS(=O)(=O)c1ccc(Cl)cc1 (centres undefined)	i	3.4	i	i	i	74
C=CCNC(=O)C1CC(=O)N(c2ccc(OCC(=O)Nc3cccc(OC)c3)cc2)C1 (centres undefined)	i	i	55.9	i	i	i
COc1ccccc1CN(Cc1cc2cc(C)ccc2[nH]c1=O)Cc1nnnn1Cc1ccco1	i	i	98	i	i	99
CCC(C)C(=O)Nc1nc(C)c(-c2csc(Nc3cc(OC)ccc3OC)n2)s1 (centres undefined)	i	i	74.7	i	i	i
COc1cc(/C=N/n2cnnc2)ccc1OC(=O)c1ccncc1	i	i	i	i	i	i
C=CCn1c2ccccc2c2nnc(SC(CC)C(=O)Nc3sc4c(c3C#N)CCCC4)nc21 (centres undefined)	i	i	73	i	i	53
COc1ccc(OCC(=O)Sc2ccc(C)cc2)cc1	i	i	i	i	i	68
COC(=O)Nc1ccc(OC)c(OC)c1	i	i	i	i	i	i
Cc1ccc(OCc2ccc(C(=O)Nc3nc4ccccc4n3C)o2)c([N+](=O)[O-])c1	nt	nt	nt	i	i	nt
CCOC(=O)C1CCN(S(=O)(=O)c2cc(Cl)c(C)cc2OC)CC1	i	i	i	i	i	97.9
CCCOc1ccc(Cn2cnc3ccccc32)cc1	i	i	87	i	89	65
COc1cc2c(cc1OC)CN(S(C)(=O)=O)CC2	i	i	i	i	i	i
O=C1NC(=O)/C(=C\c2ccc(Oc3ccc([N+](=O)[O-])cn3)cc2)S1	nt	nt	nt	i	i	nt
Clc1ccc(SCc2nc3ccccc3[nH]2)cc1	i	i	54	nt	nt	100
COc1ccc(NC(=O)C(C)N(c2ccc(C)cc2)S(C)(=O)=O)cc1 (centres undefined)	i	i	74.5	i	i	90.1
CC1CC(C)CN(c2cc(=O)n(Cc3ccc(F)cc3)c(=O)[nH]2)C1 (centres undefined)	i	i	i	i	i	i
CCCc1nc2c(o1)CC(CC(C)SCC)CC2=O (centres undefined)	i	i	i	i	i	51
C=CCn1c(O)c(C2=c3ccccc3=NC2=O)s/c1=N/c1nccs1	i	i	61	i	i	i
SMILES	CYP2C19 activ	CYP2C9 act	CYP2C9 inhib	Mac1 fbg enh	Mac1 fbg inh	CYP2C19 inhib
O=C1CC(N2CCN(S(=O)(=O)c3cccc(C(F)(F)F)c3)CC2)C(=O)N1Cc1ccccc1 (centres undefined)	i	i	i	i	i	59
CCCCN(C)CCn1c(=S)[nH]c2ccc(N3CCOCC3)cc2c1=O	i	i	i	i	i	i
CCCCNCCCOc1cccc(Cl)c1Cl	i	i	i	i	i	i
O=C(O)C1CC=CCC1C(=O)Nc1ccccc1Cl (centres undefined)	i	i	i	i	i	i
COc1ccc(/C=N/n2cnnc2SCc2ccccc2)cc1	i	i	i	i	i	i
Cc1cc(N)n(-c2nc(-c3cccnc3)nc3ccccc23)n1	i	i	i	nt	nt	i
COc1ccc(S(=O)(=O)Nc2ccccc2)cc1OC	i	i	i	nt	nt	90
Nc1cc(-c2ccc(Cl)cc2)nn1S(=O)(=O)c1ccc(Cl)cc1	i	i	i	i	i	i
Cc1[nH]n(-c2ccc([N+](=O)[O-])cc2)c(=O)c1C=NCCN1CCN(C(=O)c2ccccc2)CC1	i	i	65	i	i	59
Cc1cccc(-c2c3c(=O)n(C)c(=O)n(C)c3c3cccnn23)c1	i	i	i	i	i	i
Cc1cccc2sc(NC(=O)Cn3cccc3)nc12	i	i	56.5	i	i	i
COc1ccccc1CNC(=O)COC(=O)Cc1c(Cl)cccc1Cl	nt	nt	nt	i	i	nt
Cc1ccc(S(=O)(=O)CCC(=O)OCC(=O)N2CC(=O)Nc3ccccc32)cc1	i	i	i	i	i	i
CC(NC(=O)Cc1ccsc1)c1ccc(S(N)(=O)=O)cc1 (centres undefined)	i	i	i	i	i	i
Fc1ccc(SCCc2ccncc2)cc1	i	i	82	i	i	97
C=CCOC(=O)C1=C(C)Nc2nc3ccccc3n2C1c1ccncc1 (centres undefined)	i	i	58	i	i	62
COCc1nnc(NC(=O)c2sc3ccccc3c2Cl)s1	i	i	i	i	i	i
Cc1sc2ncnc(N(C)Cc3ccco3)c2c1C	i	i	78	i	i	96
C=CCn1c(SCC(=O)OC)nc2sc3c(c2c1=O)CCN(C)C3	i	i	i	nt	nt	60
CC(c1ccco1)N(C(=O)c1ccc(Cl)s1)c1ccccn1 (centres undefined)	i	i	58.7	i	i	88.6
O=C1CN(C(=O)CCCc2c[nH]c3ccccc23)c2ccccc2N1	i	i	i	i	i	50.2
C=CCN1C(=Nc2cccnc2)SCC1(O)c1ccc(C)cc1 (centres undefined)	i	i	78	i	i	95
CN1CCN(c2nc(NCCOC34CC5CC(CC(C5)C3)C4)nc(OCC(F)(F)F)n2)CC1	i	i	i	nt	nt	i
O=[N+]([O-])c1ccc(N(c2ccccc2)c2ccccc2)cc1	i	i	50.7	i	i	i
COc1ccc(NC(=O)C2CCCN(S(=O)(=O)c3cccnc3)C2)c(OC)c1 (centres undefined)	i	i	i	i	i	59
SMILES	CYP2C19 activ	CYP2C9 act	CYP2C9 inhib	Mac1 fbg enh	Mac1 fbg inh	CYP2C19 inhib
O=C(C1CCC(=O)N1C1CCCCC1)N1CCN(c2ccc(F)cc2)CC1 (centres undefined)	i	i	i	i	i	i
Cc1ccc(N2CCN(S(=O)(=O)c3ccc(F)c(C)c3)CC2)c(C)c1	i	i	91	i	i	84
NC(=O)c1ccccc1NC(=O)CS(=O)(=O)Cc1ccccc1	i	i	i	i	i	i
CCOC(=O)N1CCC(n2c(SCC(=O)OCc3ccccc3)nc3ccsc3c2=O)CC1	i	i	i	i	i	i
CC(=O)c1cc2c(cc1NC(=O)CSc1nc3ccc(C)cc3[nH]1)OCO2	nt	nt	nt	i	i	nt
CC1CCCN(c2ccc(/C=C(\C#N)c3nn(-c4ccccc4)c(N)c3C#N)cc2[N+](=O)[O-])C1 (centres undefined)	i	i	80.1	nt	nt	i
Cc1cc(C)n(-c2ccc(C(=O)OCc3ccccc3)cc2)n1	nt	nt	nt	i	i	nt
CCOC(=O)c1cccc(NC(=O)CSc2nnnn2CC)c1	i	i	83	i	i	55

Screening data from PubChem.
